Out of some 280,000 compounds screened, about 1,700 (0.61%) were called active. No stated cut-off is given here; in the data, active means inhibition mostly above about 24% (no sharp cut-off); inactive means mostly below about 32%. The full list was thinned out, with actives kept by preference.
Experiment: NALP1 inflammasome inhibitors in reconstituted yeast, colorimetric, S. cerevisiae, triplicate retest (AID 2071)
Conditions: S. cerevisiae NALP1/ASC/caspase-1 growth, X-gal OD620, 72 h, stronger effect = higher value

COc1ccc(Cl)cc1NC(=O)CN1CCN(C(=O)N2CCOCC2)CC1
inhibition (at 10 µM unless noted): 5.1% (inactive)

Clc1cccc(CN2COc3c(cc(Cl)c4cccnc34)C2)c1
inhibition (at 10 µM unless noted): 125% (active)

CC(C)CC(=O)N1CCN(Cc2cccc(Cl)c2)CC1
inhibition (at 10 µM unless noted): 10.5% (inactive)

Nc1c(C(=O)NCc2ccccc2)nnn1Cc1cccc(Cl)c1
inhibition (at 10 µM unless noted): 7% (inactive)

CCC(NC(=O)c1cc(COc2ccc(F)c(F)c2)on1)c1ccncc1 (stereo not given)
inhibition (at 10 µM unless noted): 0.6% (inactive)

Cc1ccc(NS(=O)(=O)c2ccc(-c3coc(C)n3)cc2)c(C)c1
inhibition (at 10 µM unless noted): 3.2% (inactive)

O=C(CSCC(=O)Nc1cccc([N+](=O)[O-])c1)Nc1ccccc1
inhibition (at 10 µM unless noted): 27.6% (inactive)

COC(=O)/C=C\C(=O)Nc1cccc([N+](=O)[O-])c1
inhibition (at 10 µM): 108% (active) | inhibition (triplicate retest, at 20 µM): 116%

COc1cccc(CNC(=O)CCCC(=O)Nc2cccc([N+](=O)[O-])c2)c1
inhibition (at 10 µM unless noted): -4.2% (inactive)

O=S1(=O)CCOC[C@H](CC2CCCCC2)N1Cc1ccc(F)cc1
inhibition (at 10 µM unless noted): 22.6% (inactive)

C/C(=N\NC(=O)C1(C)CC1(Br)Br)c1ccc(C)cc1C (stereo not given)
inhibition (at 10 µM unless noted): -0.3% (inactive)

CCC(=O)c1ccc(OCC(O)CN2CC(C)OC(C)C2)cc1 (stereo not given)
inhibition (at 10 µM unless noted): 0.7% (inactive)

O=C(COc1ccc(Cl)cc1)N1CCN(c2cccc(C(F)(F)F)c2)CC1
inhibition (at 10 µM unless noted): -4.3% (inactive)

CCC(=O)c1ccc(OCC(O)CN2CCN(c3cccc(C(F)(F)F)c3)CC2)cc1 (stereo not given)
inhibition (at 10 µM): 52.2% (active) | inhibition (triplicate retest, at 20 µM): 65.2%

COc1ccc(S(=O)(=O)N2CCOC2CNC(=O)C(=O)NCc2ccncc2)cc1C (stereo not given)
inhibition (at 10 µM unless noted): 0.1% (inactive)

CCC(=O)c1cn(CCOc2ccccc2OC)c2ccccc12
inhibition (at 10 µM unless noted): 14.8% (inactive)

Cc1csc(=NC(=O)c2ccccc2)n1CCO
inhibition (at 10 µM unless noted): 2.4% (inactive)

Cc1csc(=Nc2ccccc2)n1CCO
inhibition (at 10 µM unless noted): 26.1% (inactive)

OCCn1c(-c2ccccc2)csc1=Nc1ccccc1
inhibition (at 10 µM unless noted): 50.3% (active)

O=C(NCCCN1CCOCC1)c1cc(-c2ccccc2F)no1
inhibition (at 10 µM unless noted): 20.9% (inactive)

C[N+](C)(C)CCNC(=O)c1cc[n+](Cc2ccccc2)c(/C=N/O)c1
inhibition (at 10 µM unless noted): 6.7% (inactive)

O=C(NC1CCCC1)c1cc(-c2ccccc2)on1
inhibition (at 10 µM unless noted): 15.4% (inactive)

CC(=O)C(C)n1cnc2scc(-c3ccc(C)cc3)c2c1=O (stereo not given)
inhibition (at 10 µM unless noted): -5% (inactive)

C/C(=N\NC(=O)COc1ccc(C)cc1[N+](=O)[O-])c1ccc2c(c1)OCCO2
inhibition (at 10 µM unless noted): 12% (inactive)

COCCNC(=O)COc1ccccc1C
inhibition (at 10 µM unless noted): 6.3% (inactive)

COCCCNC(=O)COc1cc(C)c(Cl)c(C)c1
inhibition (at 10 µM unless noted): 33.8% (active)

CCOc1ccc(NS(=O)(=O)c2ccc(OCC(=O)NCCCOC)cc2)cc1
inhibition (at 10 µM unless noted): -2.5% (inactive)

CCSc1nsc(NC(=O)Nc2ccccc2OC)n1
inhibition (at 10 µM unless noted): 18.6% (inactive)

COc1ccc(CC(=O)NC(C)CCc2ccccc2)cc1 (stereo not given)
inhibition (at 10 µM unless noted): 7.9% (inactive)

COc1ccc(C(CCNCc2ccccc2F)c2ccc(F)cc2)cc1 (stereo not given)
inhibition (at 10 µM): 46.5% (active) | inhibition (triplicate retest, at 20 µM): 74.4%

COc1cccc(CNCCc2c[nH]c3ccccc23)c1OCc1ccccc1F
inhibition (at 10 µM unless noted): -3.7% (inactive)

CCCCNC(=O)C1CCCNC1=O (stereo not given)
inhibition (at 10 µM unless noted): 42.8% (active)

CCCOc1ccc(NC(=O)C2CCCNC2=O)cc1 (stereo not given)
inhibition (at 10 µM unless noted): 7.4% (inactive)

CCCCNC(=O)C1CCC(=O)N1CCc1ccccc1 (stereo not given)
inhibition (at 10 µM unless noted): -0.8% (inactive)

O=[N+]([O-])c1ccc(NC(=S)N2CCN(c3ccccn3)CC2)cc1
inhibition (at 10 µM unless noted): 9.2% (inactive)

CC(=O)N1c2ccc(S(=O)(=O)N3CCCC(C(=O)NCc4ccc(Cl)cc4)C3)cc2CC1C (stereo not given)
inhibition (at 10 µM unless noted): -3.9% (inactive)

COc1ccccc1NC(=O)C1CCN(C(=O)c2ccc(C(C)(C)C)cc2)CC1
inhibition (at 10 µM unless noted): 3.2% (inactive)

CC(C)CC(=O)NC(=S)Nc1cc(C(=O)O)ccc1Cl
inhibition (at 10 µM unless noted): 11.6% (inactive)

CCOCCCNC(=O)C(NC(=O)CNC(=O)c1ccccc1)c1ccc(OC)cc1 (stereo not given)
inhibition (at 10 µM unless noted): -2.8% (inactive)

O=C(CN1CCCCCC1)Nc1ccc(Br)cc1[N+](=O)[O-]
inhibition (at 10 µM unless noted): -4.1% (inactive)

CC(C)Cc1nc(Cl)c(C#N)c2c1CCC2
inhibition (at 10 µM unless noted): 8% (inactive)

COc1ccccc1C(=O)COC(=O)CNS(=O)(=O)c1ccc(NC(C)=O)cc1
inhibition (at 10 µM unless noted): 16.9% (inactive)

O=C(NCCCc1ccccc1)C(=O)NCC1OCCN1S(=O)(=O)c1ccccc1 (stereo not given)
inhibition (at 10 µM unless noted): -4.3% (inactive)

COc1cccc(NC(=O)[C@H](Cc2c[nH]c3ccccc23)NC(=O)[C@@H]2Cc3ccccc3CN2)c1
inhibition (at 10 µM unless noted): 17.2% (inactive)

Cc1cccc(NC(=O)c2ccc(S(=O)(=O)N(C)CC3CCCO3)cc2)c1C (stereo not given)
inhibition (at 10 µM unless noted): 15.7% (inactive)

Cc1nc(NCCN)c(C#N)c2c1COC(C)(C)C2
inhibition (at 10 µM unless noted): 8.1% (inactive)

O=C(Nc1nnc(C2CC2)s1)c1cc(Cl)sc1Cl
inhibition (at 10 µM unless noted): 5.9% (inactive)

CCOCCCNC(=O)C(NC(=O)Cc1c[nH]c2ccccc12)c1ccc(OC)cc1 (stereo not given)
inhibition (at 10 µM unless noted): 6.3% (inactive)

COc1ccc(N2C(=O)C3CCCN3C2c2cccs2)cc1 (stereo not given)
inhibition (at 10 µM unless noted): 11.5% (inactive)

Cn1c(SCC(=O)Nc2ccc(Br)cc2F)nnc1-c1ccco1
inhibition (at 10 µM unless noted): 31.1% (active)

Cc1[nH]n(C(N)=S)c(=O)c1N=Nc1ccc(Cl)cc1Cl
inhibition (at 10 µM unless noted): 0.4% (inactive)

Cn1c(SCC(=O)c2ccc(F)cc2)nnc1-c1ccccn1
inhibition (at 10 µM unless noted): 4.2% (inactive)

COc1ccc(-c2c(C#Cc3ccccc3)c3ccccc3n2C)cc1
inhibition (at 10 µM unless noted): 15.3% (inactive)

COc1ccc(C2C(C(C)=O)=C(O)C(=O)N2CCc2c[nH]c3ccccc23)cc1 (stereo not given)
inhibition (at 10 µM unless noted): 5.6% (inactive)

COc1cccc(-n2c(SCC(=O)NC3CCCCC3)nc3n[nH]c(C)c3c2=N)c1
inhibition (at 10 µM unless noted): -7.2% (inactive)

COc1cccc(CNc2ncc(-c3ccccc3)n2C)c1
inhibition (at 10 µM unless noted): -8.5% (inactive)

CC1(C)Cc2cccc(OCC(=O)NCc3ccccc3)c2O1
inhibition (at 10 µM unless noted): -5.5% (inactive)

O=C(NCc1cccs1)C1CCN(S(=O)(=O)c2ccc(Cl)cc2)CC1
inhibition (at 10 µM unless noted): 23.6% (active)

CC(=O)Nc1ccc(NC(=O)CS(=O)(=O)c2cn(CC(=O)N3CCCCC3)c3ccccc23)cc1
inhibition (at 10 µM unless noted): 5.8% (inactive)

COc1ccc(N2C(=O)C3CCCN3C2c2cc(OC)c(OC)cc2OC)cc1 (stereo not given)
inhibition (at 10 µM unless noted): 41.6% (active)

Cc1ccc(NC(=O)c2cc3ccccc3o2)cc1
inhibition (at 10 µM unless noted): 8.6% (inactive)

Cc1ccccc1C(=O)NC(=S)NC1CC1
inhibition (at 10 µM unless noted): 12.2% (inactive)

Cc1ccc(-n2ncc(C(=O)NC3CC3)c2C2CCN(C(=O)OC(C)(C)C)CC2)c(C)c1
inhibition (at 10 µM unless noted): -2.6% (inactive)

CCCCNC(=O)CSc1nnc(-c2ccco2)n1C
inhibition (at 10 µM unless noted): 10.9% (inactive)

CCOCCCNC(=O)C(NC(=O)c1ccccc1O)c1ccccc1 (stereo not given)
inhibition (at 10 µM unless noted): -7.8% (inactive)

CCCCNC(=O)CSc1nc2n[nH]c(C)c2c(=N)n1-c1cccc(Cl)c1C
inhibition (at 10 µM unless noted): -3.5% (inactive)

O=C(NCc1cccs1)C1CCN(S(=O)(=O)c2ccc3c(c2)OCCO3)CC1
inhibition (at 10 µM unless noted): -1.6% (inactive)

Cc1nc(Cl)c(C#N)c2c1CCCC2
inhibition (at 10 µM unless noted): 41.9% (active)

FC(F)(F)c1nnc2c3ccccc3c(Cl)nn12
inhibition (at 10 µM unless noted): 2.1% (inactive)

O=C(Nc1ccc(C(=O)N2CCOCC2)cc1)Nc1cccc(C(F)(F)F)c1
inhibition (at 10 µM unless noted): -1.5% (inactive)

Cn1c(SCC(=O)c2cccs2)nnc1-c1ccco1
inhibition (at 10 µM unless noted): 14.7% (inactive)

COCc1c(N)c(C)nc(Cl)c1C#N
inhibition (at 10 µM unless noted): -22.9% (inactive)

COc1ccc(N2C(=O)C3CCCN3C2c2cccc(OC)c2)cc1 (stereo not given)
inhibition (at 10 µM unless noted): -8.3% (inactive)

COc1ccc(-n2nc(C(=O)NCC(=O)N3CCN(c4ccccc4OC)CC3)c3ccccc3c2=O)c(OC)c1
inhibition (at 10 µM unless noted): 20.4% (inactive)

COc1ccc(N(C)C(=O)C2CCN(S(=O)(=O)c3cccc4nsnc34)CC2)cc1
inhibition (at 10 µM unless noted): 9.7% (inactive)

C=CS(=O)c1sc(Cl)c(N2CCOCC2)c1[N+](=O)[O-] (stereo not given)
inhibition (at 10 µM unless noted): 37.6% (active)

CCOCCCNC(=O)C(NC(=O)c1ccc(=O)[nH]c1)c1ccc(C)cc1 (stereo not given)
inhibition (at 10 µM unless noted): -4% (inactive)

CC(C)(C)NC(=O)NCc1ccco1
inhibition (at 10 µM unless noted): 41.4% (active)

Cc1cc(NC(=O)c2ccccc2C)no1
inhibition (at 10 µM unless noted): 17% (inactive)

CCn1c(SCC(=O)NC2CC2)nnc1-c1ccccn1
inhibition (at 10 µM unless noted): 20% (inactive)

CN(c1ccc(O)cc1)c1nc(-c2cccnc2)cs1
inhibition (at 10 µM unless noted): 12.3% (inactive)

CC(=O)c1ccc(NC(=S)NC(=O)CC(C)C)cc1
inhibition (at 10 µM unless noted): 27.8% (inactive)

COc1ccc(NCCc2ccccn2)cc1
inhibition (at 10 µM unless noted): 8.9% (inactive)

CCc1ccc(/C=N/NC(=O)c2nnn(-c3nonc3N)c2CN2CCc3ccccc32)cc1
inhibition (at 10 µM unless noted): 0% (inactive)

O=C(CN1CCN(C(=O)C2CCCO2)CC1)Nc1c(Cl)cccc1Cl (stereo not given)
inhibition (at 10 µM unless noted): 17.6% (inactive)

COc1ccc(CCNC(=O)C(=O)NCC2OCCN2S(=O)(=O)c2cccs2)cc1OC (stereo not given)
inhibition (at 10 µM unless noted): 0.8% (inactive)

Cc1nc(NCc2ccccc2)c(C(N)=O)c2c1COC(C)(C)C2
inhibition (at 10 µM unless noted): 37.7% (active)

Cc1ccc(-n2c(SCC(=O)NCCC3=CCCCC3)nc3n[nH]c(C)c3c2=N)cc1Cl
inhibition (at 10 µM unless noted): 39.4% (active)

Cc1ccc(S(=O)(=O)N2CCN=C2SCc2c(F)cccc2Cl)cc1
inhibition (at 10 µM unless noted): 14.5% (inactive)

O=C(CCCCCn1c(=S)[nH]c2ccsc2c1=O)NC1CCCCC1
inhibition (at 10 µM unless noted): -20.3% (inactive)

CC(C)(C)c1ccc(NC(=O)NCc2ccco2)cc1
inhibition (at 10 µM unless noted): 21.4% (inactive)

O=C(NC(=S)Nc1ccc(Cl)cc1Cl)C1CC1
inhibition (at 10 µM unless noted): 10.6% (inactive)

Cc1ccccc1NC(=O)NCc1ccco1
inhibition (at 10 µM unless noted): 23.9% (inactive)

O=C(NCC(=O)N1CCN(c2ncc(C(F)(F)F)cc2Cl)CC1)c1ccc(Br)o1
inhibition (at 10 µM unless noted): 6.1% (inactive)

COc1ccc(C2C(C(C)=O)=C(O)C(=O)N2Cc2cccnc2)cc1 (stereo not given)
inhibition (at 10 µM unless noted): 33.6% (active)

Cn1c(SCC(=O)C(C)(C)C)nnc1-c1ccccn1
inhibition (at 10 µM unless noted): 43.3% (active)

CCOCCCNC(=O)C(NC(=O)c1ccc(=O)[nH]c1)c1ccc(Cl)cc1 (stereo not given)
inhibition (at 10 µM unless noted): 38.8% (active)

CC(C)CC(=O)NC(=S)Nc1ccc(F)cc1F
inhibition (at 10 µM unless noted): 42.9% (active)

CC1Cc2cc(/C(O)=C3\C(=O)C(=O)N(Cc4cccnc4)C3c3ccccc3F)ccc2O1 (stereo not given)
inhibition (at 10 µM unless noted): 29.4% (inactive)

O=C(NCc1ccc(Cl)cc1)C1CCN(S(=O)(=O)c2cccs2)CC1
inhibition (at 10 µM unless noted): 4% (inactive)

COc1cc(C2C(C(=O)c3ccc(C)o3)=C(O)C(=O)N2Cc2cccnc2)ccc1O (stereo not given)
inhibition (at 10 µM unless noted): -2.8% (inactive)

CCOCCCNC(=O)C(NC(=O)CNC(=O)c1ccccc1)c1ccc(C)cc1 (stereo not given)
inhibition (at 10 µM unless noted): 38.2% (active)

Source: PubChem BioAssay AID2071 (Sanford-Burnham Center for Chemical Genomics, 2009)
